# In PubChem BioAssay (NCATS):
# Inconclusive results are not listed. A call without a number means that no potency is given here. Unmarked numbers belong to inactive results. Activity calls are given as the source filed them. Calls come from the whole dose curve; as a rule, active = well fitted curve in the direction sought with a large enough effect; inconclusive = small, poorly fitted or top-dose-only effect, or another doubt; inactive = no such curve, though single readings can be large; an effect the other way counts as inactive or inconclusive.
# Tests used:
# [1] = Primary qHTS for inhibitors of nuclear receptor binding SET domain protein 2 (NSD2) in an isogenic RCH-ACV NSD2 p.E1099K mutant (9B) (AID 1645876); conditions: RCH-ACV NSD2 E1099K (9B) viability, CellTiter-Glo, 72 h; series mostly up to 44.9 µM
# [2] = Primary qHTS for inhibitors of nuclear receptor binding SET domain protein 2 (NSD2) in an RCH-ACV wild type WT cells (2C) (AID 1645877); conditions: RCH-ACV (leukaemia line) NSD2 WT (2C) viability, CellTiter-Glo, 72 h; series mostly up to 44.9 µM
# Note: nearly all actives have a fitted effect of over 70% in size.
Structure (SMILES),Potency [1],Potency [2],"activity change, negative = viability loss [1]","activity change, negative = cell killing [2]"
O=C(CCCN1CCN(c2ccccn2)CC1)c1ccc(F)cc1,inactive,inactive,–,–
Cn1cc[nH]c1=S,inactive,inactive,–,–
CCC(=O)Nc1ccc(O)cc1,inactive,inactive,–,–
CN(C)CCOC(C)(c1ccccc1)c1ccccn1 (stereo unspecified),inactive,inactive,–,–
CCCCCCCCCCCCOS(=O)(=O)O,inactive,inactive,–,–
O=C1O[C@H](CO)[C@@H](O)[C@H](O)[C@H]1O,inactive,inactive,–,–
OCC(CO)N[C@H]1C[C@](O)(CO)[C@@H](O)[C@H](O)[C@H]1O,inactive,inactive,–,–
O=C(O)c1ccccc1O,inactive,inactive,–,–
CCOc1ccc2ccccc2c1C(=O)N[C@@H]1C(=O)N2[C@@H]1SC(C)(C)[C@@H]2C(=O)O,inactive,inactive,–,–
CCCCC(CC)COC(=O)c1ccccc1O (stereo unspecified),inactive,inactive,–,–
CCCCC/C(C=O)=C\c1ccccc1,inactive,inactive,–,–
N[C@@H](CSSC[C@H](N)C(=O)O)C(=O)O,–,–,-6.57% [at 0.588 µM],2.98% [at 0.588 µM]
CCCCCCCCCCCCCCCCCCOCC(O)CO (stereo unspecified),inactive,inactive,–,–
Oc1ccc(C(O)CNCCCCCCNCC(O)c2ccc(O)c(O)c2)cc1O (stereo unspecified),inactive,inactive,–,–
O=C(O)CN1C(=O)c2cccc3cccc(c23)C1=O,inactive,inactive,–,–
CN1CCC[C@@H]1Cc1c[nH]c2ccc(CCS(=O)(=O)c3ccccc3)cc12,inactive,inactive,–,–
CCCCOc1cc(C(=O)OCCN(CC)CC)ccc1N,inactive,inactive,–,–
Cc1cccc(C)c1NC(=O)CN(CC(=O)O)CC(=O)O,inactive,inactive,–,–
